Data as given in the supplement of paper PMC6555819.

test system: LXRb:RXRa (NR concentration 270 nM, RXRa partner concentration 90 nM); test: PBM binding z-score (relative to random genomic background probes); higher = stronger binding; sequences stand for … in GC…GCGATTGACAGCGTAGAATGAAGG
Outline: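 Binding buffer was PBS pH 7.4 with 2% milk, 0.02% Triton X-100, 1 mM DTT, 0.2 mg/mL BSA and 0.4 mg/ml salmon testes DNA. In it, ligand-free nuclear receptor dimers were incubated 1 h on custom Agilent 4×180K protein-binding microarrays carrying double-stranded probes. Antibodies against each partner (one per run) detected binding, and z-scores were calculated against random background probes after regression normalization of scanned fluorescence.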

Sequence	PBM binding z-score
CATACAGGGTCAGCAAGGCCAGAGTAGGGACGGC	2.23
CCTACTGGGCCAAAAAAGTCATTGATGCCGATAA	-0.181
CCAGACAGGTGGAAGGTAACTCAGTCTGGTACGC	-0.402
GCTAGTTGGTCAGTAAAGGGTCACACACCGGTCG	2.63
TCTTGTAGCTCAAGCAGGTTAAGAAAGCCTGAGT	0.0107
ACTAGCAGGCCAAGGGTCACTAAAGATTAGTCCG	2.66
CCGACTGGGGCCAGGTTACCATAACGCACAGCCA	0.152
ATATGTAGGTTATCGGGTCATTCAATTTGCGCAT	3.51
CCTTTCGGGTCACTCCAGGTTATAGCATCGGAGT	5.17
ACAGACAGGTGAGTGAAGGTAACTCCGCTGGACG	-0.498
TGTCAAAGTTCAACGGTAACGTAAGTATCCACAC	3.92
ATCTGTAGGTTAAGGGTCATTCAGGTTGGTTCGC	4.56
GGAAGGAGGGCAAAGTTGATAGCATCTGTCGACG	1.88
CGTCGAAGTTCAAGGTAACGTAACAGAAAGCAGC	1.38
AGTCAAAGTTCATCCAGGTAACGTAAGATATGCT	3.62
TAGCCTAGGTCATGGGCGAGTATACCACGCGAAC	2.28
CCAGACAGGTGAGAAGGTAACTAAGCCTCGATTA	-0.0609
CATACAGGGTCAGCTACGCCAGAGTAGGGACGGC	2.3
CATACAGGGTCAGCGAGGCCAGAGTAGGGACGGC	2.27
AATACAGGGTCATCGCAGGCCAGAGTACGCACAG	4.62

Sequence	PBM binding z-score
TCATATAGGAAATACAGGTGAAAGTCGGCATCTA	1.27
TTACCAAGGTGGGCTGAGGTCGTTGATCCAACTC	0.938
CAAACTAGGTCACCGGAAGGTCAAACTCCGCATG	5.67
TAGCCTAGGTCAGATCGGACCAGTATACGCTATA	1.03
TCATATAGGTAAAAGGTGAAAGTCGGTGTGGTAA	2.29
ACTATTCGTTGAGACGAGGGCAACCGATAGGTTG	0.132
TCGAGTAGGTTACCAATGGGCCATTCAGCTTTCT	0.464
TCGAGTAGGTTAGACGGGGCATTCAGCCAACATA	0.522
AGAATGAGGTTACTAAGATCAGGGAATTGCGGTC	0.978
CCGACTGAGGCAGAAAGGTTACCATACCATCCGG	0.877
GCAGACAGGTGAAACGCACGTAACTCAGGGTGGC	-0.277
CCGACTGGGGCAGAAAGGTTACCATACCATCCGG	0.947
GCTCGGAGGAAAAGGTCAGAGCTTTGTCCGTAGA	2.58
AGAATGAGGTAAAGATCAGGGAAACAGAATACAT	0.517
CAGCCCAGGTCAGGGCCAGTATAGGAGGAACGTT	1.01
CGAACTAGGTCAGAACAGGACAGTGGAGGATGAT	0.242
CCTACTGGGCCATCAGGTCATTGATATCAACGTT	1.56
GTTTACGGGTCAAAGGTTATAGCATGAATAGAAT	6
TCAGACAGGTGAAGGTAACTCCGGTACGCAGTCG	0.966
TAGCCTAGGTCATGGGCCAGTATGCCACGCGAAC	2.02
